A selection: hits, their analogues and other compounds. The true share with any hit is near 2.8%.
PP1 inh = blocks human PP1-alpha phosphatase, a PP5 counter-screen; inhibition, % at 6.7 µM; P62136; hit rate 0.9% among 320,000; purified PP1alpha, OMFP fluorescence;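 active = inhibition above the mean inhibition of all tested compounds plus 3 SD, computed separately for each screening campaign, cut at about 15% in these data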
IDE act = IDE (human) activation, cell-based | P14735 | HEK cells, FAbeta-B cleavage, fluorescence polarization; 0% vehicle, 100% cell-free pure enzyme wells | activation, % at 5.96 µM | hit rate 0.073% among 340,000;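 active = activation above the mean of all tested compounds plus 3 SD, set per screening campaign, cut at about 17% in these data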
Target sequence (P14735 whole entry, looked up): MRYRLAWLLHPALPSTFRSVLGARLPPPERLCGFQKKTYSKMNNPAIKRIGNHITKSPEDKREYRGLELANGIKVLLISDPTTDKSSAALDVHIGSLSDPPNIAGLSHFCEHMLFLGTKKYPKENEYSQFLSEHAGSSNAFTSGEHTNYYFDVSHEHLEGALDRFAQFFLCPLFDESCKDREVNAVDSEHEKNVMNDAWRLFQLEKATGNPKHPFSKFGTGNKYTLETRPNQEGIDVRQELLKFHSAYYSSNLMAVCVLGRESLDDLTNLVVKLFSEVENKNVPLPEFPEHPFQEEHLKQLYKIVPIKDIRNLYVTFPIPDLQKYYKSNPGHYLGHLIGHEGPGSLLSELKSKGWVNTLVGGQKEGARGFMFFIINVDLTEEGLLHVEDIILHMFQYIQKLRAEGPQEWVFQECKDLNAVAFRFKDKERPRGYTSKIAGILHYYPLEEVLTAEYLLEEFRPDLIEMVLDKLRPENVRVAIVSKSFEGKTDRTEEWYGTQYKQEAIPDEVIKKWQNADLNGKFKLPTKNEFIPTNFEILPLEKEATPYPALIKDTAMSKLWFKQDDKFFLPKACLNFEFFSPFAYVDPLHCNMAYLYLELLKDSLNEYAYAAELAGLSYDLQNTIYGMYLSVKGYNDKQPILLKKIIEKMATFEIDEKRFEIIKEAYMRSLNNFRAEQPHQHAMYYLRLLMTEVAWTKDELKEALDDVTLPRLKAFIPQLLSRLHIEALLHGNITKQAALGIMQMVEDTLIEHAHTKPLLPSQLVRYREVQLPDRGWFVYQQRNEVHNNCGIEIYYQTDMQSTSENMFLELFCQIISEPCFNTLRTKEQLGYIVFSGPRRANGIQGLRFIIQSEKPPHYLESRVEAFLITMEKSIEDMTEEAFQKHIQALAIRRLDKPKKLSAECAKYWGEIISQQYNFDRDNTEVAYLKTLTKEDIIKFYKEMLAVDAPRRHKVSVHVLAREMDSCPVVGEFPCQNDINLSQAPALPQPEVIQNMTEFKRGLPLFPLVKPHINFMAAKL
PP5 inh = PP5 (human) phosphatase inhibition. P53041. purified PP5c, OMFP substrate fluorescence. inhibition, % at 6.7 µM. hit rate 0.18% among 320,000;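 active = inhibition above the campaign's mean inhibition across all tested compounds plus 3 SD, cut at about 9.5% in these data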;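 note: 0% = DMSO only and 100% = 100 µM cantharidin control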
SKKanGAS inh = blocks kanamycin growth of S. pyogenes SKKanGAS strain; BacTiter-Glo, 6 h; hit rate 1.3% among 300,000; inhibition, % at 7.5 µM;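 active = mean replicate score, as percent of positive control median, at least 50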;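 note: strain carries kanamycin resistance gene driven by streptokinase promoter and grows in 40 µg/ml kanamycin; loss of luminescence reflects streptokinase promoter inhibition or plain growth inhibition; 0% = median of DMSO wells and 100% = positive control at its reference dose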
Exocytosis inh = blocks lytic granule exocytosis; inhibition, % at 10 µM; hit rate 0.66% among 360,000; TALL-104 LAMP-1 surface exposure, flow cytometry; cells stimulated with thapsigargin and PMA; AID 651702;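 active = inhibition above about 55%, limit read from the data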
IDE cell inh = inhibits human insulin-degrading enzyme in HEK cells. P14735. FAbetaB cleavage, fluorescence polarization. inhibition, % at 5.59 µM. hit rate 0.41% among 320,000;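 active = percent inhibition above the average of all tested compounds plus 3 SD, set per screening campaign, cut at about 16% in these data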;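 note: IDE supplied by intact live HEK cells; FP after avidin binding of uncleaved biotin substrate so inhibition keeps polarization high; 0% = DMSO wells and 100% = 60 µM reference IDE inhibitor Ii1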
Starred values were filed as active, the others as inactive; . = no result shown.

SMILES | PP1 inh | IDE act | PP5 inh | SKKanGAS inh | Exocytosis inh | IDE cell inh
Nc1nc(N)c(C=Nc2ccc(Br)cc2)c(Nc2ccc(Br)cc2)n1 | 1 | 5 | 1 | 100* | -24 | -10
COc1ccc(C(=O)CN2CCN(S(=O)(=O)c3cccc([N+](=O)[O-])c3)CC2)cc1 | -2 | 0 | 0 | -13 | -2 | 1
Cc1cc(C(=O)N/N=C/c2cc(N=Nc3ccccc3)ccc2O)n[nH]1 | 15* | -8 | 1 | 88* | 6 | 8
COC(=O)c1ccc(CN2CCc3ccccc32)cc1 | 0 | 4 | 5 | 3 | -2 | -4
CC(C)C(Sc1nc(-c2ccccc2)cc(-c2ccccc2)c1C#N)C(=O)O (centres undefined) | 1 | 3 | 2 | 53* | 0 | 3
COC(=O)c1c(-c2c(Cl)cccc2Cl)noc1NC(=O)NN1CCCCC1 | 3 | 3 | 4 | 2 | -4 | 6
O=[N+]([O-])/C=C/c1c(OCc2ccccc2)ccc2ccccc12 | 4 | -7 | -1 | 70* | 78* | 6
O=C1c2cccc3c(N4CCCCC4)ccc(c23)C(=O)N1CCO | 4 | -35 | 3 | -3 | 30 | 51*
O=S(=O)(c1ccc(Cl)nc1)N1CCN(c2ncccn2)CC1 | -1 | -1 | 0 | -2 | -5 | 5
CC(C)COC(=O)c1cccc2c1-c1ccccc1/C2=N\O | 6 | 6 | 4 | 74* | 1 | -2
CC(C)(C)OC(=O)NCCCC[C@H](NC(=O)c1nc[nH]c1C(=O)NCc1ccccc1)C(=O)OC(C)(C)C | 11 | 0 | 7 | 9 | 8 | 4
O=C(NC(NC(=S)Nc1c(Cl)cccc1Cl)C(Cl)(Cl)Cl)OCc1ccccc1 (centres undefined) | 10 | 0 | 2 | 77* | 0 | 0
O=C(O)CCCN1C(=O)/C(=C/C=C/c2ccco2)SC1=S | 24* | 1 | 2 | -6 | -4 | 4
Cc1cccc(NC(=O)CCCn2cc([N+](=O)[O-])cn2)n1 | -1 | 4 | 0 | 3 | -4 | 3
FC(F)(F)c1cccc(NC(=S)NNC(=S)Nc2ccc(Cl)cc2)c1 | 1 | . | 6 | 115* | . | 8
Cc1cccc(N=N/C(=C\O)C(=O)c2ccc(Br)cc2)c1 | -2 | 6 | -1 | 53* | 101* | -5
N#Cc1c(N)n(Cc2ccccc2)c(=O)c2cc([N+](=O)[O-])ccc12 | -1 | 3 | 0 | -2 | 33 | 2
Cc1ccc(/C=C/C(=O)NC2CCCCCCC2)o1 | -4 | 3 | 1 | 5 | 58* | 4
COC(=O)c1[nH]c2cc(C)ccc2c1NC(=O)CN1CCN(c2ccccc2OC)CC1 | 4 | -2 | 5 | 20 | 7 | 7
O=C(CCCc1ccccc1)NCCS(=O)(=O)N1CCN(c2ccccc2)CC1 | . | . | . | . | -31 | .
O=C(NC(=S)N1CCN(C(c2ccccc2)c2ccccc2)CC1)c1ccc(S(=O)(=O)N2CCOCC2)cc1 | 0 | 2 | 2 | 66* | 6 | 0
COc1cc(C2c3cc4c(cc3OC(NCCc3ccccc3)C2C)OCO4)cc(OC)c1OC (centres undefined) | . | 3 | . | . | 5 | .
Cc1cc2cc(C(c3nnnn3Cc3ccco3)N3CCc4ccccc4C3)c(=O)[nH]c2cc1C (centres undefined) | 15* | 2 | 3 | -6 | -3 | 0
Cc1ccc(CN2C(=O)C3CCCN3c3ccc(S(=O)(=O)N4CCOCC4)cc32)cc1 (centres undefined) | 24* | . | -1 | 20 | . | 2
COc1ccccc1CNC(=O)C1CCC(CNS(=O)(=O)c2ccc(C)cc2)CC1 (centres undefined) | -2 | 1 | 0 | -1 | -5 | 0
SMILES | PP1 inh | IDE act | PP5 inh | SKKanGAS inh | Exocytosis inh | IDE cell inh
Clc1ccc(-c2cc3ccccc3nc2N2CCCC2)cc1 | -4 | -1 | 3 | 69* | -8 | 1
Cc1ccc2sc(N(CCCN(C)C)C(=O)c3ccc(S(=O)(=O)N4CCOCC4)cc3)nc2c1C | -1 | 0 | 0 | 0 | 9 | -2
Cn1ncc2c(Nc3cccc(Cl)c3)nc(Nc3cccc(Cl)c3)nc21 | -2 | -1 | 1 | 100* | 13 | -3
CC1CCC(C(C)C)C(OC(=O)C[n+]2cc(-c3ccc(Cl)cc3)n3c2CCC3)C1 (centres undefined) | 4 | 5 | 0 | 6 | 64* | 3
CC(OC(=O)[C@@H](NC(=O)OCc1ccccc1)C(C)C)C(=O)Nc1ccc(N2CCOCC2)cc1 (some centres undefined) | . | 0 | . | . | 8 | .
Cc1ccc2nc(N3C(=O)CNC3=S)sc2c1 | 1 | . | -1 | 89* | 1 | -5
CCOP(=O)(OCC)C(NC(=O)Nc1ccc(Cl)c(Cl)c1)C(N)=O (centres undefined) | 17* | 3 | 0 | -6 | -3 | 0
COC(=O)C[C@@H]1CC[C@@H](NC(=O)Nc2cc(F)ccc2F)[C@@H](CO)O1 | . | . | . | . | -7 | .
COc1cc(/C=C/C(=O)OC2CC3CCC2(C)C3(C)C)ccc1O (centres undefined) | 13 | 3 | 6 | 61* | 0 | -1
Cc1[nH]c2ccccc2c1C(=O)COC(=O)c1ccc([N+](=O)[O-])s1 | -1 | -7 | 4 | 51* | 1 | 4
Cc1cc2nc3c(=O)[nH]c(=O)[nH]c3nc2c([N+](=O)[O-])c1N | . | 21* | . | . | 1 | .
Cc1ccccc1C(=O)Oc1cccc(Nc2ncnc3ccccc23)c1 | 6 | -2 | 4 | 75* | -1 | 1
Cc1ccc(N2C(=O)c3ccccc3C2=O)cc1 | 5 | 1 | -2 | 5 | -2 | 2
Cc1cc(/C=C2\C(=N)N3N=C(C(C)C)SC3=NC2=O)c(C)n1Cc1ccccc1 | 2 | -1 | 2 | 40 | -4 | 4
O=C(Nc1nncs1)c1cc2c(s1)CCC2 | 3 | 2 | -1 | -2 | -1 | 1

Source: PubChem
